Data reported in PubChem BioAssay AID602366 (National Center for Advancing Translational Sciences (NCATS), 2012).
Records with an inconclusive call do not appear. Active and inactive are the calls of the source. Calls come from the whole dose curve; as a rule, active = well fitted inhibition curve with a large enough effect; inconclusive = small, poorly fitted or top-dose-only effect; inactive = flat fitted curve, though single readings scatter.

Test: qHTS Assay for Inhibitors of Bacillus subtilis Sfp phosphopantetheinyl transferase (PPTase): SAR in B subtilis HM489
Conditions: B. subtilis HM489 whole-cell Sfp-dependent phenotype; series mostly up to 114 µM; activity, negative = inhibition: at the top concentration
Excerpt: The covalent attachment of a phosphopantetheinyl (4'-PP) arm to a variety of synthases and other proteins is a key posttranslational protein modification. The 4'-PP is installed on the proteins post-translationally from coenzyme A (CoA) on a conserved serine residue by action of phosphopantetheinyl transferase (PPTase) enzymes. Phosphopantetheinylation is essential for synthase activity, and removal of the PPTase gene precludes natural product synthesis in microorganisms, or in the case of fatty acid biosynthesis, renders the organism unviable. PPTase enzymes belong to a distinct structural superfamily. Within bacteria, these enzymes are grouped into two classes based upon primary structure, the AcpS-Type and Sfp-Type PPTases.
Sfp-type PPTases, corresponding to an activator of surfactin production in Bacillus subtilis, are responsible for modifying type I polyketide and nonribosomal peptide synthases of prokaryotes. Sfp-type PPTases are responsible for the activation of a variety of pathogen-associated virulence factors. Among these compounds are toxins such as mycolactone from Mycobacterium ulcerans, siderophores such as vibriobactin from Vibrio cholerae or mycobactin from Mycobacterium tuberculosis, as well as the mycolic acids which form the waxy cell wall of Mycobacteria. The biosyntheses of these natural products are considered attractive targets for drug design.
In search of small molecule Sfp-PPTase inhibitors, a fluorescence quenching assay was developed for detection of Bacillus subtilis Sfp-PPTase enzymatic activity in a miniaturized high-throughput format. The consensus ybbr acceptor peptide […] was N-terminally labeled with Black Hole Quencher-2 (BHQ-2) and used in combination with rhodamine-labeled coenzyme A as a co-substrate.
Phosphopantetheinyl transfer is a process essential to cellular viability and maintenance. Cellular permeable and stable compounds acting as PPTase inhibitors are anticipated to be antimicrobial agents in organisms with complimenting genotypes. […] This experiment evaluated a series of test compounds for antimicrobial activity with B. subtilis HM489 (genotype: acpS- and sfp+), a strain that contains a targeted lesion in the acpS locus and thus requires a functional Sfp gene product for viability. [Mootz HD, 2001] This strain is expected to be sensitized to cell-permeable Sfp inhibitors.
NIH Chemical Genomics Center [NCGC]
NIH Molecular Libraries Probe Centers Network [MLPCN]
Assay Submitter (PI): Michale Burkart, University of California, San Diego
Bacillus subtilis HM489 is maintained on lysogeny broth (LB) solidified by the addition of 1.5% w/v agar. Single colonies were used to LB medium (2 mL) and shaken overnight at 30 deg C. In the morning, this culture (100 uL) was used to seed a fresh LB medium (10 mL) and was shaken at 30 deg C until the culture OD600 reached 0.5. This culture was diluted 1:100 in fresh LB medium to provide the inoculum below.
Bacterial susceptibility.
LB medium (2 uL) is dispensed into wells of a sterile white 1536-well plate. Test compounds (23 nL) prepared as serial dilutions in DMSO are added to the plate by pintool transfer. Innoculum (2 uL) is added; the plates are covered with a vented Kalypsys assay lid and incubated at 30 deg C. After 5 h, Bac-Titer Glo (4 uL; Promega Corp, Madison, WI) is added to the plates. They are incubated 10 minutes at room temperature and then the luminescence detected in a ViewLux multimodal plate reader.
In the case of Cc1cc(C)nc(NC(=S)N2CCN(c3ncccc3C#N)CC2)c1, the “activity, negative = inhibition” value is reported as -15.5% (inactive). For Cc1cc(C)nc(NC(=S)N2CCN(c3ccc(Cl)cc3Cl)CC2)c1, the Potency was 29.6 µM (active). For Cc1ccnc(NC(=S)N2CCN(c3cc(C(F)(F)F)cc(C(F)(F)F)c3)CC2)c1, the Potency was 11.8 µM (active). In the case of Cc1ccnc(NC(=S)N2CCN(c3cccc(C(F)(F)F)c3)CC2)c1, the Potency is reported as 10.5 µM (active). For COc1ccnc(NC(=S)N2CCN(c3cccc(Cl)c3Cl)CC2)c1, the Potency was 8.35 µM (active). For Cc1ccnc(NC(=S)N2CC3CN(c4cccc(C(F)(F)F)c4)CC3C2)c1 (centres undefined), the Potency was 5.27 µM (active). In the case of CSC(Cc1ccc(Cl)cc1)C(=O)Nc1ccc(Cl)cc1C(=O)O (centres undefined), the Potency is reported as 26.4 µM (active). For FC(F)(F)c1cccc(N2CCN(C(=S)Nc3cc(C(F)(F)F)ccn3)CC2)c1, the Potency was 10.5 µM (active). In the case of Cc1cc(C)nc(NC(=S)N2CCN(c3cc(Br)cc(C(F)(F)F)c3)CC2)c1, the Potency is reported as 4.69 µM (active). For Cc1cc(C)nc(NC(=S)N2CCN(c3ccc(Cl)c(Cl)c3)CC2)c1, the Potency was 26.4 µM (active). In the case of Cc1ccnc(NC(=S)N2CCCN(c3cccc(C(F)(F)F)c3)CC2)c1, the Potency is reported as 4.18 µM (active). In the case of Cc1ccnc(NC(=S)N2CCN(c3cccc(N(C)C)c3)CC2)c1, the Potency is reported as 46.9 µM (active). In the case of Cc1ccnc(NC(=S)Nc2cccc(C(F)(F)F)c2)c1, the Potency is reported as 10.5 µM (active). With Cc1cc(C)nc(NC(=S)N2CCN(c3ccc([N+](=O)[O-])cc3Cl)CC2)c1 the Potency was 18.7 µM (active). With COc1ccnc(NC(=S)N2CCN(c3ccc(Cl)cc3Cl)CC2)c1 the Potency was 10.5 µM (active). In the case of COc1ccnc(NC(=S)N2CCN(c3ncc(C(F)(F)F)cc3Cl)CC2)c1, the Potency is reported as 6.63 µM (active). In the case of COc1cccc(NC(=S)N2CCN(c3ccc(Cl)c(Cl)c3)CC2)n1, the “activity, negative = inhibition” value is reported as -17.5% (inactive). For Cc1ccnc(NC(=S)N2CCCc3ccc(C(F)(F)F)cc32)c1, the “activity, negative = inhibition” value was -19.8% (inactive). In the case of S=C(Nc1cc(Cl)ccn1)N1CCN(c2cccc(Cl)c2Cl)CC1, the Potency is reported as 8.35 µM (active). With Cc1ccnc(NC(=S)N[C@@H]2CCN(c3cccc(C(F)(F)F)c3)C2)c1 the Potency was 29.6 µM (active). In the case of FC(F)(F)c1cc(N2CCN(C(=S)Nc3cc(Cl)ccn3)CC2)cc(C(F)(F)F)c1, the Potency is reported as 4.18 µM (active). In the case of Cc1cc(C)nc(NC(=S)N2CCN(c3ccc(F)c(F)c3F)CC2)c1, the Potency is reported as 21 µM (active). For Cc1cc(C)nc(NC(=S)N2CC3CN(c4ccc(Cl)cc4C(F)(F)F)CC3C2)c1 (centres undefined), the Potency was 9.37 µM (active). With Cc1ccnc(NC(=S)N2CC3CN(c4ncc(C(F)(F)F)cc4Cl)CC3C2)c1 (centres undefined) the Potency was 11.8 µM (active).
